Screening results as filed in PubChem BioAssay.
Rows were chosen to be rich in hits. Some 3.1% of all compounds tested hit in one or more screens of this group.
Env fusion inh: inhibitors of HIV-1 Env-driven cell-cell fusion, primary screen, HeLa-JRFL effector, CEM21 target cells, luciferase. inhibition, % at 12.3 µM. 360,000 compounds, 1.1% hits;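 active = mean replicate inhibition score of at least 50 and every replicate individually at or above 50; inconclusive = only one of the two criteria met; inactive = mean below 50 and not all replicates reaching 50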
PAX8 reporter: inhibitors of PAX8-driven TPO luciferase reporter, primary screen, RMG-I cells, single concentration; AID 652154, 2013; SteadyGlo, 24 h; inhibition, % at 12.6 µM; 360,000 compounds, 1.2% hits;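 active = mean replicate inhibition at least 60% with every replicate also reaching 60%; inconclusive = only one of the two criteria is met; inactive = mean below 60% and not all replicates reaching 60%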;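 also: luciferase light reporting Pax8 driven TPO promoter activity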
GSIS activator: GLuc luminescence reporter in INS-1E cells, primary screen for activators of glucose-dependent secretion of insulin | INS-1E GLuc reporter insulin secretion, 2-3 h | activation, % at 16.6 µM | 370,000 compounds, 0.61% hits | AID 743287, 2014;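 active = lowest replicate activation of at least 40%, so every replicate reaches that level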
C2C12 statin: suppressors of statin myotoxicity in C2C12 myotubes, primary screen, cell-based, single point, plate reader; C2C12 myotubes + simvastatin, ATP luminescence, 48 h; scaled: DMSO 0, geranylgeraniol control 100; rescue of ATP level, % at 7.49 µM; 330,000 compounds, 0.78% hits; AID 602340, 2012;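 active = mean ATP rescue above about 67%, or every replicate alone reaching that limit, limit read from the data, passing the limit was not always enough; inconclusive = no clear call, values can overlap the other calls; inactive = mean under the limit and some replicate under it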;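 also: myotubes were challenged with 10 µM simvastatin during compound exposure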
EWS-Fli block: EWS/Fli-driven NR0B1 reporter inhibitors, primary screen, A673 cells, NR0B1 luciferase, luminescence, MLPCN library | viability-normalised | inhibition, % at 12.6 µM | AID 651661, 2012 | 350,000 compounds, 0.67% hits;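 active = mean inhibition of at least 50% after viability correction, with every replicate also passing that limit; inconclusive = mean reaches 50% but only one of two replicates passes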;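 also: firefly luciferase signal divided by Alamar Blue viability fluorescence both relative to DMSO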
miR-122 sensor: miR-122 Renilla sensor signal increase in Huh7, primary screen, miR-122 inhibitor project, cell-based, single point, plate reader. Huh7 miR-122 Renilla luciferase sensor, 48 h; neutral wells = 0, positive control = 100. activation (reporter increase), % at 12.5 µM. 340,000 compounds, 0.3% hits. AID 602342, 2012;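 active = mean replicate activation score at least 90 and every replicate individually at or above 90; inconclusive = only one of the two criteria met; inactive = neither criterion met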;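 also: higher luciferase means less miR-122 activity so hits act as miR-122 inhibitors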
Numbers stand for hits; . = inactive; ? = inconclusive; / = not tested or not shown; ! = not confirmed by another sample; [ ] = remark or other dose.

SMILES | Env fusion inh | PAX8 reporter | GSIS activator | C2C12 statin | EWS-Fli block | miR-122 sensor
CCCC#Cc1ccc2c(c1)O[C@H](CN(C)Cc1ccccc1)[C@@H](C)CN([C@H](C)CO)S2(=O)=O | . | 80.2 | . | . | . | /
C=CCn1c(SCc2c(C)noc2C)nc2sc(C)c(C)c2c1=O | 67.8 | / | . | / | / | .
CCOCCCNC(=O)c1ccc2c(c1)N=C(CC)c1cc(Br)ccc1S2 | . | 91 | . | / | 61 | /
COc1ccc(S(=O)(=O)Nc2ccc3c(c2)C(=O)N([C@@H](C)CO)C[C@@H](C)[C@H](CN(C)S(=O)(=O)c2ccc(Cl)cc2)OCCCC[C@H](C)O3)cc1 | . | . | . | / | . | .
O=C(C[C@H]1CC[C@H]2[C@@H](COC[C@H](O)CN2Cc2ccc(Cl)cc2)O1)NCc1cccc(F)c1 | / | / | . | . | / | .
C[C@@H]1CN([C@H](C)CO)C(=O)c2cc(NS(=O)(=O)c3ccc(Cl)cc3)ccc2O[C@@H](C)CCCCO[C@H]1CN(C)S(=O)(=O)c1ccc(F)cc1 | . | 87 | . | / | . | .
Cc1csc(CNc2ncnc3ccc(-c4ccc5c(c4)OCCO5)cc23)c1 | . | . | . | . | . | .
CNC(=O)NC(=S)NC(=O)c1ccccc1Cl | . | . | . | . | . | /
Cc1cccc(Nc2nc(CC(=O)O)cs2)c1 | . | . | . | 128 | . | .
Brc1ccccc1-c1nnc2sc(Cc3ccccc3)nn12 | 57.4 | / | / | . | / | .
CO[C@H]1CN(C)C(=O)c2cc(NC(=O)c3ccno3)ccc2OC[C@H](C)N(S(C)(=O)=O)C[C@@H]1C | . | . | . | . | . | /
CNC[C@H]1Oc2c(NC(=O)c3cc(C)nn3C)cccc2C(=O)N([C@H](C)CO)C[C@@H]1C | / | . | . | . | . | .
CC(C)C[C@H]1CN([C@@H](Cc2ccc(O)cc2)CN2CCC[C@H]2CN2C(=O)C(=O)NC[C@@H]2Cc2ccc(O)cc2)C(=O)C(=O)N1CCc1ccccc1 | 60 | . | 44 | / | . | /
COc1cccc(S(=O)(=O)N2CC3(CN(C(=O)Nc4ccc(F)cc4)[C@@H](CO)c4[nH]c5cc(OC)ccc5c43)C2)c1 | / | / | . | / | . | /
CC(=NNC(=S)Nc1ccccc1Cl)c1ccccn1 | 63 | 71 | . | / | . | .
COC(=O)C[C@H]1C[C@H]2c3cc(NC(=O)Nc4ccc(C(F)(F)F)cc4)ccc3O[C@H]2[C@H](CO)O1 | . | . | . | . | . | .
Cn1c(=O)[nH]c(=O)c2c1nc(N1CCNCC1)n2Cc1cccc2ccccc12 | 58.2 | . | / | . | / | .
C=CCn1c(SCC(=O)Nc2nc(C)cs2)nnc1C(NC(=O)c1ccccc1)C(C)C (configuration not stated) | 112 | / | / | . | / | .
Cn1cc(CCNCc2cn[nH]c2-c2ccc(-c3ccccc3)cc2)cn1 | . | . | . | . | . | .
COCC(=O)Nc1ccc2c(c1)OC[C@H](C)N(Cc1cccnc1)C[C@@H](C)[C@@H](OC)CN(C)C2=O | . | . | . | . | . | /
O=c1c2ccccc2nc(-c2ccc(Cl)cc2Cl)n1CCCn1ccnc1 | / | / | / | 100 | / | .
CC[C@@]12C(=O)N(c3cccc(F)c3)C(=O)N1[C@H](c1ccc(Cl)cc1)[C@@H]1C(=O)N(C3CCCCC3)C(=O)[C@@H]12 | 95 | . | . | . | . | /
Cc1cccc(C)c1NC(=O)C1c2ccccc2OCC(=O)N1CCCN1CCOCC1 (configuration not stated) | . | . | 47.2 | / | . | /
CCNC(=O)Nc1ccc2c(c1)C(=O)N(C)[C@H]1CC[C@@H](CC(=O)NCc3cccc(F)c3)O[C@@H]1CO2 | . | . | . | . | . | .
Cc1noc(C)c1S(=O)(=O)N(C)C[C@@H]1OCCCC[C@H](C)Oc2ccc(NC(=O)Nc3ccc(C(F)(F)F)cc3)cc2C(=O)N([C@H](C)CO)C[C@@H]1C | . | / | . | / | . | .
SMILES | Env fusion inh | PAX8 reporter | GSIS activator | C2C12 statin | EWS-Fli block | miR-122 sensor
C[C@H](CO)N1C[C@H](C)[C@@H](CN(C)S(=O)(=O)c2ccc(F)cc2)OCCCC[C@H](C)Oc2ccc(NS(=O)(=O)c3ccc(Cl)cc3)cc2C1=O | . | 90 | . | / | . | .
Cc1ccc(CC(=S)N2CCOCC2)cc1 | . | . | . | 124.4 | . | .
C[C@@H]1CN([C@@H](C)CO)C(=O)c2cc(NC(=O)Nc3cccc4ccccc34)ccc2O[C@@H](C)CCCCO[C@H]1CN(C)C(=O)NC1CCCCC1 | . | . | . | . | . | .
O=C(Nc1nc2ccccc2[nH]1)c1ccc(F)cc1 | / | / | . | . | . | .
COc1cc(NS(=O)(=O)c2ccc3c(c2)C(C)(C)C(=O)N3C)cc(OC)c1 | . | . | . | . | . | 98
CCOC(=O)NC(=O)/C(N=Nc1ccc(C(F)(F)F)cc1)=C(\C)O | . | . | . | 99 | . | .
Cc1ccc(S(=O)(=O)N(C)C[C@@H]2OCCCC[C@H](C)Oc3ccc(NS(=O)(=O)c4cccs4)cc3C(=O)N([C@H](C)CO)C[C@@H]2C)cc1 | . | 66.8 | . | / | . | .
C[C@@H]1CN([C@H](C)CO)C(=O)c2cc(NC(=O)Nc3cccc4ccccc34)ccc2O[C@@H](C)CCCCO[C@@H]1CN(C)C(=O)NC1CCCCC1 | . | . | . | 74 | . | .
COc1ccc(F)cc1-c1cc(NC=O)c2ncc(-c3cccc(C(=O)N(C)C)c3)n2c1 | . | 68 | . | . | . | .
